Source: PubChem (National Center for Advancing Translational Sciences (NCATS))
HT1080-NT tox: kills 2HG-producing HT-1080-NT fibrosarcoma cells; HT-1080-NT fibrosarcoma viability, CellTiter-Glo ATP luminescence, 48 h; 1.6% of 360,000 active; Potency, µM (titrated, usually from 46.1 µM), without a hit: top-dose activity, negative = less viability, most hits filed as cytotoxic; AID 686970;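 further: NT is the 2HG producing partner of a matched IDH1 knockdown line; potency means the concentration at half of the fitted maximal effect; 0% = DMSO-treated cells and -100% = media-only wells without cells; nearly all actives have a fitted effect of over 55% in size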
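HT-1080-NT fibrosarcoma cells (2HG-overproducing), 750 cells/well in RPMI with 5% FBS, dosed after 2 h and incubated 48 h at 37C. CellTiter-Glo luminescence normalized to DMSO and no-cell wells; concentration-response curves fitted and classed.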
HT1080 IDH1KD tx: kills HT-1080 cells with IDH1 knockdown; HT-1080 IDH1 knockdown viability, ATP luminescence, 48 h; Potency, µM (top dose mostly 46.1 µM), without a hit: at the top dose activity, negative = toxicity, hits mostly cytotoxic; 2% of 360,000 active; AID 686971;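 further: potency means the concentration at half of the fitted maximal effect; 0% = DMSO wells and -100% = cell-free medium wells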
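Viability of IDH1-knockdown HT-1080 fibrosarcoma cells was assessed by CellTiter-Glo after 48 h at 37 °C with titrated compound; concentration-effect curves were classified by fit quality and response size.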
DT40 TDP1 no CPT: qHTS for Inhibitors of human tyrosyl-DNA phosphodiesterase 1 (TDP1): qHTS in cells in absence of CPT; Potency, µM (top dose mostly 46.2 µM), for the others: at the highest dose activity change, negative = growth inhibition, most hits filed as inhibitors; DT40 Tdp1-/- hTDP1 cells, no CPT, ATP luminescence, 48 h; 15% of 420,000 active; further: potency means the concentration at half of the fitted maximal effect; nearly all actives have a fitted effect of over 55% in size
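DT40 Tdp1-/-;hTDP1 cells, no CPT (DMSO vehicle only), 400 cells/well; compounds pin-transferred; ≥48 hr, 37 °C; CellTiter-Glo 30 min RT dark, luminescence read.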
TDP1 cell CPT: growth inhibition of DT40 Tdp1-/-;hTDP1 cells with camptothecin (screen for TDP1 inhibitors); AID 686979; chicken DT40 Tdp1-/-;hTDP1 cells + 20 nM CPT, ATP luminescence, 48 h; Potency, µM (series often up to 46.2 µM), without a hit: top-dose activity change, negative = growth inhibition, most hits filed as inhibitors; 12% of 420,000 active; further: potency means the concentration at half of the fitted maximal effect; nearly all actives have a fitted effect of over 55% in size
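Cell growth measured by CellTiter-Glo luminescence after a minimum 48 h, 37 C compound exposure with 20 nM CPT in Tdp1-knockout DT40 cells stably expressing hTDP1, seeded 400/well; qHTS titration format.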
uPA surface inh: blocks generation of uPA at the cell surface; cell surface uPA generation assay, qHTS; Potency, µM (series often up to 38.3 µM), without a hit: at the top dose activity change, negative = inhibition, most hits filed as inhibitors; 0.31% of 330,000 active; AID 540303; active means well fitted inhibition curve with a large enough effect; inconclusive means small, poorly fitted or top-dose-only effect; inactive means no such curve, though single readings can be large or run the other way; tested in mouse RAW 264.7 cells; further: potency means the concentration at half of the fitted maximal effect; nearly all actives have a fitted effect of over 55% in size
IL1B secr inh: inhibitors of inflammasome signaling (IL-1 beta secretion); THP-1 LPS/ATP IL-1B secretion, AlphaLISA, 16 h; stronger effect = lower value; activity change, % at 57.5 µM; 4.7% of 360,000 active; in the data active means activity change below about -50%; inconclusive means mostly about -30% to -49%
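Secreted IL-1B measured by AlphaLISA bead assay after 16 h compound exposure of THP-1 cells; compounds (final up to 57.5 uM) added 1 h before LPS (250 ng/mL) and ATP (1.25 mM) stimulation; lower signal means less secretion.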
* hit, by the source's call; [ ] = another dose, or the depositor's remark. Shown are actives, neighbours in structure and some others; about 19% of the full set was active somewhere. Unless noted, the call rests on the fitted dose curve; in most records, active means well fitted curve in the direction sought with a large enough effect; inconclusive means small, poorly fitted or top-dose-only effect, or another doubt; inactive means no such curve, though single readings can be large; an effect the other way counts as inactive or inconclusive. Unless noted, on the % scale 0 is the no-effect control and ±100 the full control effect.

`Cc1ccc(S(=O)(=O)N2CCN(c3ccccc3)CC2)cc1C(=O)NC1CCCCC1` gave HT1080-NT tox 26%, HT1080 IDH1KD tx 2%, DT40 TDP1 no CPT inconclusive, TDP1 cell CPT -26%, uPA surface inh -10% and IL1B secr inh inconclusive.
`CCOc1ccccc1Oc1ncnc2c1oc1ccccc12` gave DT40 TDP1 no CPT 21µM* and TDP1 cell CPT 13µM*.
For COc1ccc(OC)c(C(c2nnnn2C2CCCC2)N2CCN(c3ccccc3)CC2)c1 (stereo not given) the results were HT1080-NT tox -3%, HT1080 IDH1KD tx -6%, DT40 TDP1 no CPT 21µM*, TDP1 cell CPT inconclusive, uPA surface inh 5% and IL1B secr inh -17.
Screening O=C(Nc1c(-c2ccc3c(c2)OCO3)[nH][nH]c1=O)c1cccc(C(F)(F)F)c1 returned HT1080-NT tox 7%, HT1080 IDH1KD tx 21%, DT40 TDP1 no CPT inconclusive, TDP1 cell CPT -8% and IL1B secr inh 11.
For CC(=O)OC1CC[C@]2(C)C(CC(OC(C)=O)[C@@]3(C)C4=CC(=O)OC(c5ccoc5)[C@]4(C)CCC23)C1(C)C (stereo not given in full) the results were DT40 TDP1 no CPT 21µM* and TDP1 cell CPT inconclusive.
For COc1ccc(-c2cc3nc(-c4ccc(Br)cc4)cc(C(F)(F)F)n3n2)cc1 the results were DT40 TDP1 no CPT -1% and TDP1 cell CPT 5%.
Screening O=[N+]([O-])c1ccc(-c2cnc(SCc3ccccc3Cl)[nH]2)cc1 returned HT1080-NT tox inconclusive, HT1080 IDH1KD tx inconclusive, DT40 TDP1 no CPT -11%, TDP1 cell CPT 3%, uPA surface inh 14% and IL1B secr inh -8.
O=C(OCC(=O)N(CCc1ccccc1)Cc1ccccc1)c1ccc(F)c(S(=O)(=O)N2CCOCC2)c1 was read as HT1080-NT tox -7%, HT1080 IDH1KD tx -11%, DT40 TDP1 no CPT 2.9µM*, TDP1 cell CPT inconclusive, uPA surface inh -7% and IL1B secr inh 15.
Screening O=C(Nc1cccc(C(=O)N2CCN(c3cccc(Cl)c3)CC2)c1)c1ccccc1 returned HT1080-NT tox inconclusive, HT1080 IDH1KD tx -25%, DT40 TDP1 no CPT 26µM*, TDP1 cell CPT 16µM*, uPA surface inh inconclusive and IL1B secr inh inconclusive.
`Cc1ccc([C@H]2C[C@H](O)[C@@H](n3cc(C4CC4)nn3)CN2C(=O)c2cccs2)cc1` gave HT1080-NT tox -9%, HT1080 IDH1KD tx -2%, DT40 TDP1 no CPT -16%, TDP1 cell CPT -21% and IL1B secr inh -6.
Screening Cn1c(-c2ccccc2O)cc2ccccc21 returned HT1080-NT tox inconclusive, HT1080 IDH1KD tx 0%[9.24 µM], DT40 TDP1 no CPT 18µM*, TDP1 cell CPT inconclusive, uPA surface inh -2% and IL1B secr inh 5.
Screening C=CCc1cc(/C=N\NC(=O)CSc2nnc(CCCc3ccc(OC)c(C)c3)o2)cc(OC)c1O returned HT1080-NT tox -13%, HT1080 IDH1KD tx -6%, DT40 TDP1 no CPT inconclusive, TDP1 cell CPT inconclusive, uPA surface inh -2% and IL1B secr inh -6.
For COc1cccc(C(=O)Nc2ccc(S(=O)(=O)Nc3cc(C)nc(C)n3)cc2)c1 the results were HT1080-NT tox 8%, HT1080 IDH1KD tx 11%, DT40 TDP1 no CPT -3%, TDP1 cell CPT -21%, uPA surface inh -1% and IL1B secr inh 21.
